From PubChem BioAssay
Tau ThT inhib = tau fibrillization inhibition (ThT binding) | recombinant tau K18 P301L, heparin-induced fibrillization, ThT fluorescence | Potency, µM (series often up to 57.4 µM), inactives show top-dose activity, negative = inhibition, actives largely listed as inhibitors | hit rate 2.1% among 270,000 | AID 1460; active means well fitted curve in the direction sought with a large enough effect; inconclusive means small, poorly fitted or top-dose-only effect, or another doubt; inactive means no such curve, though single readings can be large; an effect the other way counts as inactive or inconclusive; further: nearly all actives have a fitted effect of over 55% in size
Target sequence (P10636 561-689 P618L limits assumed): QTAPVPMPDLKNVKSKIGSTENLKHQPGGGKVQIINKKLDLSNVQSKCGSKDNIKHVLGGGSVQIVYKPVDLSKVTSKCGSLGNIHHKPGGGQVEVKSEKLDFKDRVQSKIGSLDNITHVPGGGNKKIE
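In this qHTS, human K18 P301L tau is incubated with compound and heparin for 6 hr at 37 C, and Thioflavin T fluorescence then reports fibril load.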
ALDH1A1 inh = inhibitors of human aldehyde dehydrogenase 1A1; P00352; Purified ALDH1A1, NADH fluorescence, propionaldehyde substrate; Potency, µM (highest dose often 75.3 µM), for the others: at the highest dose activity, negative = inhibition, usual class: inhibitors; hit rate 7.3% among 220,000; AID 1030;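 further: plate controls were no enzyme wells and a reference inhibitor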
KDM4E inh = JMJD2E (human) inhibition; Potency, µM (doses to about 57.1 µM), for the others: at the highest dose activity change, negative = inhibition, usual class: inhibitors; hit rate 1.6% among 230,000; JMJD2E catalytic domain, FDH-coupled NADH fluorescence (FDH is formaldehyde dehydrogenase); B2RXH2; AID 2147;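 further: 0% = wells with enzyme and -100% = buffer wells without enzyme; nearly all actives have a fitted effect of over 50% in size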
Tau FP inhib = inhibitors of human tau fibril formation | P10636 | K18 P301L tau heparin fibrillization, Alexa594 FP, 6 h | Potency, µM (series often up to 57.7 µM), for the others: top-dose activity, negative = inhibition, hits mostly inhibitors | hit rate 0.39% among 280,000 | AID 1468; active means well fitted curve in the direction sought with a large enough effect; inconclusive means small, poorly fitted or top-dose-only effect, or another doubt; inactive means no such curve, though single readings can be large; an effect the other way counts as inactive or inconclusive; further: nearly all actives have a fitted effect of over 55% in size
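Quantitative HTS format: compounds meet 15 uM recombinant K18 P301L tau and Alexa 594-tau tracer in 100 mM sodium acetate pH 7; 20 uM heparin triggers fibrillization at 37 C over 6 hr; FP gives the signal.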
HPGD inh = inhibitors of human 15-hydroxyprostaglandin dehydrogenase (HPGD); hit rate 4.3% among 150,000; P15428; Potency, µM, without a hit: at the highest dose activity change, negative = inhibition, actives largely listed as inhibitors; AID 894; purified HPGD, NADH fluorescence kinetic, PGE2 substrate
Target sequence (P15428 whole entry, looked up): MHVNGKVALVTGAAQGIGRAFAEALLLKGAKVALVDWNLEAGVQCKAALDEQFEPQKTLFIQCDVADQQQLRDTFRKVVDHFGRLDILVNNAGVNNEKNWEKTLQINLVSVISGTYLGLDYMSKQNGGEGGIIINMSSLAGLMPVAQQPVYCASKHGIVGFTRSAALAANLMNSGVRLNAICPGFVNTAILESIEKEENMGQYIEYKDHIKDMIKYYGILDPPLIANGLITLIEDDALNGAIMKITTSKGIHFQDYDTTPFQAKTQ
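20 nM HPGD preincubated 15 min at room temperature with compound in 50 mM Tris-HCl pH 8, 0.01% Tween 20. Started with 1 mM NAD+ and 30 uM prostaglandin E2; NADH fluorescence (360/450 nm) read 5 times over 30-s intervals, last minus first.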
Tau fluor counter = counter-screen for tau fibril formation inhibitors; Potency, µM (series often up to 57.7 µM), inactives show at the top dose activity change, negative = decrease; tau K18 P301L Alexa594 fluorescence, heparin fibrillization; hit rate 0.93% among 280,000; active means well fitted curve in the direction sought with a large enough effect; inconclusive means small, poorly fitted or top-dose-only effect, or another doubt; inactive means no such curve, though single readings can be large; an effect the other way counts as inactive or inconclusive; further: nearly all actives have a fitted effect of over 55% in size
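Human tau K18 P301L (15 uM unlabeled, 0.24 uM Alexa 594-labeled) in 100 mM sodium acetate pH 7 with 20 uM heparin, 6 hr at 37 C. ThT 30 uM added, 1 hr ambient; Alexa 594 FP and total fluorescence read at 555/632 nm.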
* hit, by the source's call; ? = inconclusive; . = not tested or not shown; ! = not active in a repeat; [ ] = another dose, or the depositor's remark. Shown are actives, neighbours in structure and some others; about 9.9% of the full set was active somewhere. Unless noted, the call rests on the fitted dose curve; in most records, active means well fitted inhibition curve with a large enough effect (not every such curve was filed as active); inconclusive means small, poorly fitted or top-dose-only effect, or another doubt; inactive means no such curve, though single readings can be large or run the other way. Unless noted, on the % scale 0 is the no-effect control and ±100 the full control effect; potency means the concentration at half of the fitted maximal effect.

SMILES | Tau ThT inhib | ALDH1A1 inh | KDM4E inh | Tau FP inhib | HPGD inh | Tau fluor counter
C=CCn1cc(C(=O)NCC2CCCO2)c(=O)c2cc(S(=O)(=O)N3CCCCCC3)ccc21 (stereo not given) | -14% | 13µM* | -11% | 3% | -11% | -17%
COc1ccc(CCNC(=O)c2cc3ccccn3n2)c(OC)c1OC | -12% | 22µM* | 1% | 4% | ? | -3%
Cc1ccc(NC(=O)Cn2c(=O)n(Cc3ccco3)c(=O)c3sc4ccccc4c32)c(C)c1 | 3% | . | . | -6% | . | -10%
Cc1c(Cl)cc(C(C)(C)C)c(O)c1Cc1c(C)c(Cl)cc(C(C)(C)C)c1O | . | 3%[13.5 µM] | . | . | -1% | .
Cc1ccc(Nc2c(-c3ccco3)nc3ccccn23)cc1 | -4% | -5% | 3% | 3% | ? | 0%
O=C(O)CCCN1C(=O)c2ccc(Oc3cccc([N+](=O)[O-])c3)cc2C1=O | 8% | 0% | -8% | 1% | . | 4%
CN(C)c1ccc(/C=C/c2ccc3ccccc3[n+]2C)cc1 | 0.56µM* | -15% | -21% | 11% | -2% | 0.5µM*[fluorescent]
COc1cc(C2Nc3c(F)cccc3C3C=CCC32)cc(Br)c1OC (stereo not given) | ? | 25µM* | ? | -6% | . | ?
O=C(CN1C(=O)C2CCCCC2C1=O)N1CCN(c2ccc(F)cc2)CC1 (stereo not given) | -3% | -12% | -1% | -10% | . | -3%
Cc1ccc(-c2noc(CN(C3CCCCC3)S(=O)(=O)c3ccc(Cl)cc3)n2)cc1 | ? | . | . | -10% | . | ?
COc1ccc2nc(-c3ccccc3)cc(OC)c2c1 | -8% | -12% | ? | -4% | -13% | -12%
CCSc1nc2ccccc2n1CC(N)=O | -1% | -2% | 17% | 7% | -13% | 3%
COc1ccc(NCc2cc3ccccc3[nH]c2=O)cc1 | ? | 7.9µM* | ? | -2% | . | -14%
O=C(Cc1cccs1)NCc1ccc(F)cc1 | 11% | 8% | 2% | -5% | 25µM* | 3%
O=c1c2sc3ccccc3c2n(Cc2cccc(Cl)c2)c(=O)n1Cc1ccccc1 | 4% | . | . | ? | . | -11%
Cc1ccccc1NC(=S)NCc1ccccc1 | 1% | 2% | ? | 3% | 28µM* | 2%
Cc1cc([N+](=O)[O-])nn1CC(=O)N/N=C/c1ccccc1O | -5% | . | 7.9µM* | 5% | . | 0%
Cc1cc(C(=O)CSc2nnnn2-c2ccc(O)cc2)c(C)n1C | 5% | 16µM* | -14% | -10% | . | 5%
CCCCC/C=C\C/C=C\CCCCCCCC(=O)O | -4% | 18µM*! | 2% | 2% | 8.9µM*! | 3%
O=C1Nc2ccccc2N=C(c2ccccc2)C1N1CCOCC1 (stereo not given) | -12% | 22µM* | -5% | 7% | -11% | -5%
Cn1c(=O)c2c(ncn2CC(=O)N/N=C/c2ccc(Br)s2)n(C)c1=O | -1% | 20% | -1% | 2% | -8% | 2%
O=C(OCCN1CCOCC1)C(c1ccccc1)c1ccccc1 | -7% | 25µM* | 4% | 7% | -10% | -6%
CN(C)S(=O)(=O)N1CCN(c2ccc([N+](=O)[O-])c(NC3CC3)c2)CC1 | ? | ? | -4% | 6% | . | -17%
CCOc1ccc(/C=C/c2nc(C#N)c(N3CCN(c4ccc(OC)cc4)CC3)o2)cc1 | -10% | . | . | 0% | . | -12%
O=C(O)c1cccc(NC(=S)N/N=C/c2ccccn2)c1 | ? | 20µM* | ? | -6% | . | 3%
CN(C)CCC#CC(O)(c1ccccc1)c1ccccc1 | 3% | 25µM* | 5% | 10% | -5% | 8%
CCN(CC)S(=O)(=O)c1ccc2[nH]cc(C(=O)NCCC3=CCCCC3)c(=O)c2c1 | 7% | ? | -26% | 11µM* | ? | ?
Cc1ccc(O)c(-c2cc(C(=O)NCc3ccc4c(c3)OCO4)[nH]n2)c1 | -20% | ? | 12% | ? | 3.2µM* | ?
